The source of these data is publication PMC5540273 (PLoS ONE, 2017).
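Further: KINOMEscan kinase panel screen.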

In the experiment the test system is CSNK1A1L. Conditions: concentration: 1 μM, replicates: in singlicate; n = 1.
As for `COc1cc2ncn(-c3cc(OCC4CCCO4)c(C(N)=O)s3)c2cc1OC` (stereo not shown) [GSK204607], the “%Inh” value is on record as 0%.
As for `C[C@@H]1CCCCN1c1cc(-c2ccc3c(N)n[nH]c3c2)nc(N)n1` [GSK2258759], the figure is 0%; as for `COc1ccc(C2=C(Nc3cccc(C(=O)O)c3)C(=O)NC2=O)cc1` [SB-390765], 11%.
As for `CCCc1ccc(S(=O)(=O)NC2CCN(c3ccnc(Nc4ccc(F)cc4)n3)C2)cc1` (stereo not shown) [GSK1379715], the figure is 0%.
Take `O=C(Nc1ccccc1)Nc1cccc(Oc2ccc3nccn3n2)c1`: the “%Inh” value amounted to 59%.
Regarding `Cn1ccc2ncnc(Oc3ccc(Nc4nc5ccccc5[nH]4)cc3)c21`, the “%Inh” value was determined as 8%.
In the case of `Cc1cccc(-c2cc(Nc3ccncc3)c3ccccc3n2)n1` [GSK223675] it was 0%.
In the case of `Cc1ccc(NC(=O)Nc2cccc(Cl)c2)cc1-c1ccc(C(=O)Nc2ccncc2)cc1` [GSK1398468] it was 15%; in that of `COc1ccc(CNC(=O)NC2CCN(c3ccnc(Nc4cc(OC)c(OC)c(OC)c4)n3)C2)cc1` (stereo not shown) [GSK1379748], 0%.
On to `O=S(=O)(c1ccc(-c2ccnc3[nH]ccc23)cc1)N1CCCC1` [GSK846226], for which the “%Inh” value came out at 2%.
In the case of `COc1ccccc1-c1ccc2c(NC(=O)C3CC3)n[nH]c2n1` [SB-711239] it was 6%; in that of `Cl.O=C(Nc1cccc(-c2nn3ncccc3c2-c2ccnc(Nc3cccnc3)n2)c1)c1c(F)cccc1F` [GSK312879], 4%; in that of `O=C(Nc1n[nH]c2nc(-c3nccs3)c(Br)cc12)C1CCCC1` [SB-742609], 6%.
Consider `COc1cc(Nc2nccc(N3CCC(NC(=O)Nc4cc(C)ccc4C)C3)n2)cc(OC)c1OC` (stereo not shown) [GSK1379762], for which the “%Inh” value stood at 17%.
In the case of `CC(=O)Nc1nc2cnc(Nc3cc(NC(=O)c4cccc(CCC#N)c4)ccc3C)nc2s1` it was 0%; in that of `Cc1cc(N2Cc3ccccc3C2)nc(Nc2ccc(S(=O)(=O)N3CCOCC3)cc2)n1.Cl` [GSK1669917], 0%; in that of `Cc1cccc(-c2nc(C)cc(Nc3ccncc3)n2)n1` [GSK257997], 7%.
In the case of `O=c1cc(N2CCOCC2)nc2n(Cc3cccc(Cl)c3Cl)ccn12` [GSK2286295] it was 6%; in that of `Cc1cc(-c2ccc3c(c2)CC[C@@H](N[C@@H](C)c2ccccc2)C3)cnc1N.Cl` [GW412617], 21%.
For `COc1ccccc1CNC(=O)c1cc(C(=O)c2ccccc2C)c[nH]1` [GSK364507], the “%Inh” value worked out at 20%.
`Cc1cccc(-c2nc(Nc3cccc(C(N)=O)c3)c3ccccc3n2)n1` [GW876019]: the “%Inh” value was determined as 3%.
In the case of `Cc1csc(-c2nc(Nc3ccncc3)c3ccccc3n2)n1` [GW869640] it was 10%.
As for `CS(=O)(=O)c1ccc(-c2nc3n(c2-c2ccncc2)CCC3)cc1` [SKF-105942], the figure is 2%.
In the case of `Nc1ncnc2[nH]c(-c3ccccc3)nc12` [AH5015] it was 1%.
Consider `Cc1cccc(-c2nc(Nc3ccncc3)c3ccccc3n2)n1` [GW855857], for which the “%Inh” value was 10%.
As for `COC(=O)c1c(-c2ccccc2)c2cc(OC)ccc2c(=O)n1Cc1ccccc1`, the figure is 4%.
`Cc1c(Cn2ccn3c(=O)cc(N4CCOCC4)nc23)cccc1C(F)(F)F` [GSK2289044]: the “%Inh” value turned out to be 0%.
In the case of `COc1ccc(Nc2nccc(-c3cccc(NC(=O)c4cc5cc(F)ccc5[nH]4)c3)n2)cc1` [GSK1229782] it was 20%; in that of `O=C(O)COc1ncnc2cc(-c3ccc4[nH]ncc4c3)sc12`, 0%; in that of `Cc1ccc(-c2cc(-c3c[nH]nc3-c3ccccn3)ccn2)cc1` [GW684088], 0%.
As for `Cc1c(O)cccc1Nc1ccnc2ccc(C(F)(F)F)cc12.Cl` [GW466413], the figure is 3%; as for `CS(=O)(=O)c1ccc(-c2c(-c3ncn[nH]3)sc(N3CCOCC3)c2C#N)cc1`, 0%.
As for `Fc1cccc(COc2nnc(-c3ccc4c(c3)CCO4)o2)c1`, the figure is 12%; as for `COc1cc2ncnc(Nc3ccc4nc(-c5ccccc5)[nH]c4c3)c2cc1OC.Cl` [GW282450], 0%.
